For 62 compounds, inhibition results are on record in PubChem BioAssay AID1578 (Sanford-Burnham Center for Chemical Genomics, 2009).

Hit rate of the full screen: of about 290,000 compounds, about 3,000 (1%) were called active. No stated cut-off is given here; in the data, active means inhibition mostly above about 36% (no sharp cut-off); inactive means mostly below about 34%. The list comes from a sample in which actives are over-represented; it also holds similar structures and randomly drawn compounds.

This assay in a line: inhibition of NOD1-driven NF-kB reporter – cell-based, luminescence, uHTS, primary screen (AID 1578).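 Further: HEK-293T reporter cells stimulated with the NOD1 agonist gamma-tri-DAP.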 The conditions noted are these: NOD1-driven NF-kB luciferase reporter cells, at 4 µM, hits give high values.
Consider `CCOc1ccc(NC(=O)CN(C)C(=O)CSC(C)C(=O)Nc2cc(C)on2)cc1OCC` (configuration not stated), for which the inhibition is 44.5% (active).

On to `CCOC(=O)c1ccc(NC(=S)NCCc2ccccc2F)cc1`, for which the inhibition was -22.7% (inactive).

`O=C(/C=C/c1ccc(OCc2ccccc2)c(OCc2ccccc2)c1)c1cccnc1`: the inhibition is 87.9% (active).

Turning to `O=C1CC(N2CCN(c3ccc(O)cc3)CC2)C(=O)N1c1ccc2c(c1)OCO2` (configuration not stated), the inhibition is -26.7% (inactive).

On to `CN(Cc1ccc2nonc2c1)Cc1nc(Cc2cccc(F)c2)no1`, for which the inhibition was -14.8% (inactive).

With `CCOC(=O)c1c(C)[nH]c(C(=O)OC/C(O)=C(\C#N)c2nc3ccccc3[nH]2)c1C`, the inhibition is -26.6% (inactive).

As for `COc1ccc(-c2ccc(SC)nn2)cc1`, the inhibition is -8.7% (inactive).

For `COc1ccc(OC)c2c(C)cc(N3CCN(C(=O)c4ccc(C)cc4)CC3)nc12`, the inhibition is -12.9% (inactive).

As for `Cn1ncc(N2CCN(C(=O)c3ccc(Cl)cc3)CC2)c(Cl)c1=O`, the inhibition was -21.9% (inactive).

Turning to `CCCCC(CCCC)=N/N=C/c1c(O)n(CC)c2cc(C3=NNC(=O)CC3)ccc12`, the inhibition is -49.6% (inactive).

Consider `O=C(N/N=C/c1ccc([N+](=O)[O-])cc1)c1[nH]ncc1Br`, for which the inhibition is -5% (inactive).

Consider `CCCC1S/C(=N/N=C/c2ccc(C)cc2)N(Cc2ccc(OC)cc2)C1=O` (configuration not stated), for which the inhibition was 39.2% (inactive).

Consider `N#CCSc1n[nH]c2nc3c(c(=O)n12)C1(CCCC1)Cc1ccccc1-3`, for which the inhibition was 16.8% (inactive).

Regarding `Cc1c(CCOC(=O)c2cc([N+](=O)[O-])cc([N+](=O)[O-])c2)sc[n+]1CC(=O)c1ccccc1`, the inhibition was -27.6% (inactive).

With `CCN1CCN(Cc2ccc(NC(=O)c3ccc(C)c(NC(=O)c4ccc5n[nH]nc5c4)c3)cc2C(F)(F)F)CC1`, the inhibition is -1.3% (inactive).

On to `O=C(COC(=O)CNC(=O)c1ccc(Cl)cc1)Nc1cccc(S(=O)(=O)N2CCCC2)c1`, for which the inhibition is 6.6% (inactive).

Turning to `O=C(C1COc2ccccc2O1)N1CCc2ccccc2C1` (configuration not stated), the inhibition is 45.7% (active).

Regarding `C=C1CCC[C@]2(C)C[C@H]3OC(=O)C(CN(C)CC(OC)OC)[C@H]3CC12` (some centres not stated), the inhibition was -4.9% (inactive).

Turning to `Cc1ccc(S(=O)(=O)Nc2nc3ccccc3nc2N2CCN(c3ccccc3F)CC2)cc1`, the inhibition was 5.2% (inactive).

On to `COc1cccc(CN(C)c2nc(-c3cccs3)nc3ccccc23)c1`, for which the inhibition was 7.9% (inactive).

Consider `COc1ccc(OC)c(NC(=S)NC(=O)c2ccc(Br)o2)c1`, for which the inhibition was -27.7% (inactive).

`O=C(O)c1cccc(Nc2ncnc3ccc(Br)cc23)c1`: the inhibition was -10.3% (inactive).

As for `O=C(NCCNC(=O)c1ccccc1F)c1ccccn1`, the inhibition is -8.2% (inactive).

Consider `COc1cc(SC)ccc1C(=O)OC1CCOC1=O` (configuration not stated), for which the inhibition is 7.7% (inactive).

As for `C=CCNC(=S)N/N=C/c1ccc(C(C)(C)C)cc1`, the inhibition was 3.2% (inactive).

In the case of `Cc1cc(/C=c2/sc3nc4ccccc4n3c2=O)c(C)n1-c1ccccn1`, the inhibition was 74.4% (active).

Take `O=C(/C=C/c1ccccc1Br)c1ccc2c(c1)OCO2`: the inhibition was -20% (inactive).

Turning to `CCOc1ccc(NC(c2ccccc2)P(=O)(OC)OC)cc1` (configuration not stated), the inhibition is 73.2% (active).

As for `O=C(NC1CCSC1=O)c1ccccc1` (configuration not stated), the inhibition was 18.9% (inactive).

For the compound `C[n+]1c(/C=C/c2ccc(O)cc2)ccc2ccccc21`, the inhibition is -15.4% (inactive).

On to `COc1ccccc1NC(=O)CCc1nnc2ccc(N3CCN(C)CC3)nn12`, for which the inhibition is -20.3% (inactive).

On to `COc1ccccc1OCCCC(=O)NC(C)c1ccccc1` (configuration not stated), for which the inhibition is -14.4% (inactive).

As for `Clc1ccccc1N1CCN(c2ncnc3nc[nH]c23)CC1`, the inhibition is -13.5% (inactive).

Turning to `CCOC(=O)Cc1csc(NC(=O)CSc2nc(-c3ccccc3)c(C#N)c(=O)[nH]2)n1`, the inhibition was -50.8% (inactive).

On to `COc1cc(NC(=O)CSc2nnc(-c3cc(C)on3)o2)cc(OC)c1`, for which the inhibition was 9.9% (inactive).

`CCOC(=O)c1ccc(NC(=O)CN2C(=O)C(CC)SC(CC)C2=O)cc1` (configuration not stated): the inhibition was -15.5% (inactive).

Consider `O=C(CCSc1ccccc1)NCCSCc1ccccc1`, for which the inhibition is -33.8% (inactive).

For `Cc1c(Cl)cccc1NC(=O)Nc1c(C)n(C)n(-c2ccccc2)c1=O`, the inhibition was -22.5% (inactive).

Take `CCc1nnc(NC(=O)c2ccc(S(=O)(=O)N3CCc4ccccc4C3)cc2)s1`: the inhibition was -1.9% (inactive).

Consider `Cc1cc(C)nc(/N=C2/NC(=O)CS2)n1`, for which the inhibition was 11.8% (inactive).

With `COc1ccc(-c2cn[nH]c2-c2ccc(OCc3ccc([N+](=O)[O-])cc3)cc2O)cc1`, the inhibition is 91.5% (active).

`O=[N+]([O-])c1cc(CN2CCOCC2)c2cccnc2c1O`: the inhibition was 51.3% (active).

Regarding `CCn1nc(C)cc1-c1nnc(Sc2ncc([N+](=O)[O-])s2)n1C`, the inhibition was 35.4% (active).

Regarding `O=C(CCCn1cnc2ccccc2c1=O)Nc1ccccc1F`, the inhibition is -9.5% (inactive).

On to `CCOC(=O)C1CCN(C(=O)CN(c2cc(Cl)ccc2OC)S(=O)(=O)c2ccccc2)CC1`, for which the inhibition is -33.5% (inactive).

Turning to `O=C(c1ccccc1)N1CCCCC(Cl)C1=O` (configuration not stated), the inhibition is -29.3% (inactive).

On to `COc1cc(=O)[nH]c(SCC(=O)Nc2ccc3ccccc3c2)n1`, for which the inhibition was -28.4% (inactive).

As for `O=C(CCCc1ccccc1)NCCCc1ccccc1`, the inhibition is -23.7% (inactive).

As to `N#CC(C(=O)OC1CCCCC1)c1nc2ccccc2nc1N1CCCCC1` (configuration not stated), the inhibition was 4.5% (inactive).

Consider `O=C(NNc1nc2c(F)cc(F)cc2s1)c1ccccc1`, for which the inhibition is -5.8% (inactive).

As for `NC(=O)C1CCN(c2ccc(S(=O)(=O)N3CCCCC3)cn2)CC1`, the inhibition is -25.2% (inactive).

In the case of `Cc1ccc(S(=O)(=O)NC2CC2)s1`, the inhibition is 45.4% (active).

On to `O=C(N/N=C/c1cccc2nccnc12)c1ccccc1O`, for which the inhibition was 6% (inactive).

Regarding `COc1ccc(NC(=O)C(=O)NCCN2CCN(C(=O)c3ccc(C)cc3)CC2)cc1`, the inhibition was -23% (inactive).

Consider `C/C(Nc1ccccc1)=C(/C#N)C(N)=O`, for which the inhibition is -14.6% (inactive).

For `COc1cc(NC(=O)Cn2ncc(Cl)c(Cl)c2=O)c(C)cc1[N+](=O)[O-]`, the inhibition was 91.3% (active).

As to `CCOC(=O)C1CCCN(Cc2cn[nH]c2-c2ccc(F)cc2F)C1` (configuration not stated), the inhibition is -31.8% (inactive).

As for `O=C(N/N=C/c1ccc(Cl)cc1Cl)C(=O)NC1CC1`, the inhibition was -3.9% (inactive).

For the compound `COc1ccc(N(CC(=O)NC2CCCCC2)C(=O)c2snc(C(N)=O)c2N)cc1`, the inhibition was -27.6% (inactive).

Take `COCCn1nnnc1C(c1ccccn1)N1CCN(c2cc(Cl)ccc2C)CC1` (configuration not stated): the inhibition is -10.8% (inactive).

As to `Cc1nc2ccccc2c2oc(C(=O)NCc3ccc4c(c3)OCO4)cc12`, the inhibition is 38.5% (inactive).

For the compound `CCNS(=O)(=O)c1ccc2c(c1)NCC2`, the inhibition is -16.1% (inactive).
